Hits are enriched below; roughly 3.1% of the tested compounds scored in any of these assays.
TROY signal inh: inhibitors of TROY-driven NF-kB signaling, primary screen, Q293 LMP1-TROYcd cells, NF-kB luciferase, uHTS; Q293 LMP1-TROYcd NF-kB luciferase reporter, 4 h; inhibition, % at 10 µM; 360,000 compounds, 0.98% hits;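 active = compounds whose plate-normalised and pattern-corrected inhibition of the luciferase reporter signal at the single screening dose is 50% or more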
PAX8 reporter: inhibitors of PAX8-driven TPO luciferase reporter, primary screen, RMG-I cells, single concentration; AID 652154, 2013; 360,000 compounds, 1.2% hits; SteadyGlo, 24 h; inhibition, % at 12.6 µM;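 active = mean replicate inhibition at least 60% with every replicate also reaching 60%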;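 note: luciferase light reporting Pax8 driven TPO promoter activity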
TWEAK-Fn14 inh: inhibitors of TWEAK-Fn14 signaling, primary screen, luciferase reporter cells, uHTS | 360,000 compounds, 2% hits | TWEAK-stimulated Fn14 reporter cells, luciferase luminescence, 8 h | inhibition, % at 10 µM | AID 1159606, 2016; in the data active = inhibition above about 50%
EWS-Fli inh: EWS/Fli-driven NR0B1 reporter inhibitors, primary screen, A673 cells, NR0B1 luciferase, luminescence, MLPCN library; viability-normalised; inhibition, % at 12.6 µM; 350,000 compounds, 0.67% hits;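 active = mean inhibition of at least 50% after viability correction, with every replicate also passing that limit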;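 note: firefly luciferase signal divided by Alamar Blue viability fluorescence both relative to DMSO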
LMP1 NFkB inh: EBV LMP1-driven NF-kappaB luciferase reporter inhibitors, primary screen, cell-based, luminescence, single point. LMP1-induced NF-kappaB luciferase reporter cells. inhibition, % at 12.5 µM. 350,000 compounds, 0.69% hits. AID 504558, 2011; in the data active = inhibition above about 41%
LGR2 antag: inhibitors of bursicon-induced LGR2 CRE-luciferase signal, primary screen, cell-based, HEK293, CRE-luciferase reporter, bursicon stimulation | bursicon-stimulated, 4 h | inhibition, % at 9.99 µM | 380,000 compounds, 0.35% hits | Drosophila bursicon receptor LGR2 (rickets);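 active = drop in luminescence signal, shown as inhibition above about 50% in the replicate tests, limit read from the data, passing the limit was not always enough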;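 note: agonist challenge used bursicon conditioned medium at about half maximal strength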
Hits are given with their value; n = inactive; u = inconclusive; x = no result shown; ! = not confirmed by another sample.

SMILES	TROY signal inh	PAX8 reporter	TWEAK-Fn14 inh	EWS-Fli inh	LMP1 NFkB inh	LGR2 antag
C#CCN(C[C@@H]1[C@@H](OC(=O)NCC2CCCCC2)[C@@H](OC(=O)NCC2CCCCC2)Cn2c(=O)ccc(=O)n21)S(=O)(=O)c1ccc(C)cc1	74	116	107	n	90	72
COc1ccc(S(=O)(=O)Nc2ccc3c(c2)CC(=O)N([C@@H](C)CO)C[C@H](C)[C@H](CN(C)S(=O)(=O)c2ccc(Cl)cc2)O3)cc1	x	n	x	n	x	n
C[C@@H]1CN([C@H](C)CO)C(=O)c2cccc(NC(=O)Nc3cccc4ccccc34)c2O[C@H]1CN(C)C(=O)Nc1cccc2ccccc12	x	x	x	n	x	n
C[C@@H]1CN([C@@H](C)CO)C(=O)Cc2cc(NC(=O)Nc3ccc(C(F)(F)F)cc3)ccc2O[C@@H]1CN(C)Cc1ccc(Oc2ccccc2)cc1	x	u	x	n	x	n
C[C@H](O)C#Cc1ccc2c(c1)O[C@@H](CN(C)C(=O)C1CCC1)[C@@H](C)CN([C@@H](C)CO)S2(=O)=O	x	x	x	n	x	n
C[C@@H]1CCCCO[C@H](CN(C)C)[C@@H](C)CN([C@@H](C)CO)C(=O)c2cc(NC(=O)CCC(F)(F)F)ccc2O1	x	n	x	n	x	n
NS(=O)(=O)c1ccc(NC(=O)c2ccccc2Cl)cc1	n	n	n	x	n	x
CCC(=O)Nc1c(C#N)c2nc3ccccc3nc2n1C1CCCCC1	n	n	n	x	n	x
COC(=O)[C@H](C)NC(=O)Nc1ccc(S(N)(=O)=O)cc1	n	x	n	x	n	x
O=C(c1ccccn1)N1N=C2/C(=C/c3ccccc3)CCCC2C1c1ccccc1 (stereo not drawn)	n	n	n	n	n	n
C[C@@H]1CN([C@@H](C)CO)C(=O)c2cc(NS(=O)(=O)c3cccs3)ccc2O[C@@H](C)CCCCO[C@H]1CN(C)S(=O)(=O)c1cn(C)cn1	x	n	x	n	x	n
C[C@H]1CN([C@@H](C)CO)C(=O)Cc2cc(N(C)C)ccc2O[C@@H]1CN(C)CC1CC1	x	n	x	n	x	n
Cc1ccc(NC(=O)C2CC(=O)N/C(=N/N=C/c3ccco3)S2)cc1C (stereo not drawn)	n	118	n	n	n	x
COc1cccc(C(=O)Oc2ccc(/C=N/Nc3ccc(C(=O)O)cc3)cc2OC)c1	n	n	60.5	n	n	n
CS(=O)(=O)c1ccc2nc(NC(=O)c3ccc(NS(=O)(=O)c4ccc(F)c(F)c4)cc3)sc2c1	n	n	n	n	n	n
CSc1ccc(NC(=O)Nc2cc(C)ccn2)cc1	n	n	69	52	n	58
COc1ccccc1S(=O)(=O)N[C@H]1CC[C@H](CCn2cc(C3CC3)nn2)O[C@H]1CO	x	n	x	n	x	n
COc1ccc2c3c(n(C)c2c1)[C@H](CO)N(C(=O)C1CC1)CC31CCN(C(=O)C2CCOCC2)CC1	x	x	x	n	x	n
CCN(CC)S(=O)(=O)c1cc(NC(=O)C2CCN(c3ncnc4sc(C)c(C)c34)CC2)ccc1Cl	64	72	97	n	n	n
COc1ccc(N(CC(=O)Nc2ccc3c(c2)OCCO3)S(C)(=O)=O)c(OC)c1	n	x	61.5	x	n	x
CCCn1c(C)cc(C(=O)CSc2nc3ccccc3c(=O)n2Cc2ccco2)c1C	n	n	59	n	n	x
O=C(c1ccc(-n2cccn2)cc1)N1CCc2c([nH]c3ccccc23)C1c1ccccn1 (stereo not drawn)	n	n	n	n	n	n
Cc1cc(C)cc(OCC(=O)N(C)CC(=O)Nc2ccc(N3CCOCC3)cc2)c1	n	75	n	n	n	n
C[C@@H]1CN([C@H](C)CO)C(=O)c2cc(/C=C/c3ccccc3)cnc2O[C@@H]1CN(C)C(=O)c1ccc(F)cc1	x	x	x	n	x	n
C[C@H]1CN([C@@H](C)CO)C(=O)Cc2cc(NC(=O)CCC(F)(F)F)ccc2O[C@H]1CN(C)S(=O)(=O)c1ccc(F)cc1	n	n	n	57.5!	n	n
SMILES	TROY signal inh	PAX8 reporter	TWEAK-Fn14 inh	EWS-Fli inh	LMP1 NFkB inh	LGR2 antag
COC(=O)[C@@H]1[C@@H](CO)[C@@H]2Cn3c(ccc(-c4cccc(F)c4)c3=O)[C@@H]2N1Cc1ccncc1	x	n	x	n	x	n
Cn1cnc([N+](=O)[O-])c1S(=O)(=O)Oc1cccc2ccccc12	74	80	67	n	n	n
CCc1nn(C(C)C(=O)N2CC(C)CC(C)C2)c(=O)c2cc3occc3n12 (stereo not drawn)	n	n	n	x	n	n
C[C@@H]1CCCCO[C@@H](CN(C)C(=O)Nc2ccc(C(F)(F)F)cc2)[C@H](C)CN([C@@H](C)CO)C(=O)c2cc(NC(=O)c3ccncc3)ccc2O1	x	n	x	n	x	n
O=C(/C=C/c1cccc(F)c1)c1ccc(N2CCOCC2)cc1	n	n	n	n	n	n
C[C@H](CO)N1C[C@H](C)[C@H](CN(C)C(=O)Nc2cccc3ccccc23)Oc2ccc(NC(=O)Nc3ccccc3)cc2CC1=O	x	x	x	n	x	n
COc1cc(NC(=O)CCC(=O)c2cccs2)cc(OC)c1	n	n	n	n	n	n
CC(C)C#Cc1cnc2c(c1)C(=O)N([C@H](C)CO)C[C@H](C)[C@H](CN(C)C(=O)Nc1ccc(F)cc1)O2	x	x	x	n	x	n
Cc1ccc(C)c(S(=O)(=O)N2CCN(C(=O)c3ccc(C)s3)CC2)c1	n	n	n	n	45	n
CSc1ccccc1-c1nnc(-c2ccc(Cl)cc2Cl)o1	n	x	n	x	n	n
COc1ccc(C(=O)Nc2ccc(S(=O)(=O)N3CCc4ccccc43)cc2)cc1	n	x	80	x	n	x
CC(C)(C)OC(=O)NCc1ccc(CNC(=O)c2[nH]cnc2C(=O)N[C@@H](Cc2ccccc2)C(=O)OC(C)(C)C)cc1	n	76	n	n	n	n
CC(C)(C)OC(=O)NCc1ccc(CNC(=O)c2[nH]cnc2C(=O)NCC(=O)OCc2ccccc2)cc1	n	n	n	n	n	82
O=C(Nc1cc(S(=O)(=O)N2CCOCC2)ccc1Cl)c1ccncc1	n	n	n	n	69	n
COc1ccc(NC(=O)CSc2nc3nc(-c4cccs4)cc(C(F)(F)F)c3c(=O)[nH]2)c(OC)c1	n	n	n	n	n	n
Cc1ccnc(NC(=O)Nc2ccc(F)cc2)c1	n	x	n	x	n	x
CNc1ccc2ncc(-c3ccc(OC)c(OC)c3)n2n1	57	n	83	n	x	n
O=C(NCC[C@@H]1CC[C@H](NS(=O)(=O)c2cccc(F)c2)[C@H](CO)O1)C1CCOCC1	x	x	x	n	x	n
O=C(OCn1ncc(Cl)c(Cl)c1=O)c1cccc(C(F)(F)F)c1	n	x	98	x	n	x
COC(=O)[C@@]1(Cc2ccccc2)N=C(c2ccc(OCCCO)cc2)O[C@H]1c1ccccc1CN=[N+]=[N-]	x	96	x	n	x	x
C[C@@H]1CN([C@@H](C)CO)C(=O)c2cccc(NC(=O)CCCCCC(=O)Nc3ccccc3N)c2O[C@H]1CN(C)S(=O)(=O)c1ccc(Cl)cc1	x	x	x	n	x	n
O=C(c1nn2c(C(F)(F)F)cc(-c3cccs3)nc2c1Cl)N1CCCc2ccccc21	n	n	54.2	x	n	n

Screening results (PubChem)
